An excerpt weighted towards active compounds, which were near 14% of everything screened.
LmPK inhibitor: blocks Leishmania mexicana pyruvate kinase activity | Q27686 | purified LmPK, Kinase-Glo ATP luminescence, 1 h | Potency, µM (highest dose often 57.5 µM), for the others: at the top dose activity change, negative = inhibition, hits mostly inhibitors | 0.37% of 290,000 active | AID 1721; note: potency is the fitted concentration of half-maximal effect; % is set by controls: 0 for no effect and ±100 for the full control effect
Target sequence (Q27686 whole entry, looked up): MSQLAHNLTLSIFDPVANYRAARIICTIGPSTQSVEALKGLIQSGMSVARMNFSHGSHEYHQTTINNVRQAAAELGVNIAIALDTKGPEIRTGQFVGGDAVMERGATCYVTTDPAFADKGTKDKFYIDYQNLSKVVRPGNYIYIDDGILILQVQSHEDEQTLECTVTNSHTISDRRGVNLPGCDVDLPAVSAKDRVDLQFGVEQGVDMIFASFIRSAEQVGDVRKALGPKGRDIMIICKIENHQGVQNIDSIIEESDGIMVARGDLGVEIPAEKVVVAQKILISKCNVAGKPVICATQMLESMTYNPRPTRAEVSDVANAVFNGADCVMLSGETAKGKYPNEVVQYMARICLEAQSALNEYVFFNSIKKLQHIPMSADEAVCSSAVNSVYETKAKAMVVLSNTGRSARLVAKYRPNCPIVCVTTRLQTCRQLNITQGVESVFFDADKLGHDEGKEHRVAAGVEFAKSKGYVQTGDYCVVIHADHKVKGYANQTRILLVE
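Pyruvate kinase activity monitored as ATP production (luciferase luminescence). Conditions: 0.1 nM enzyme, 0.5 mM PEP, 0.1 mM ADP, 1 h, RT; normalized against uninhibited and no-enzyme wells.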
Shiga toxin inh: Shiga toxin inhibition; 9.2% of 290,000 active; Vero cells, Shiga toxin protein synthesis inhibition reporter; AID 2315; inhibition, % at 38.7 µM; in the data active = inhibition mostly above about 28%, no sharp cut-off; inactive = mostly below about 43%; note: 0% is about no effect
NS1 inh: inhibitors of influenza NS1 protein function; Potency, µM (top dose mostly 46.1 µM), for the others: at the highest dose activity, positive = more growth; 0.4% of 270,000 active; calls by dose curve; note: potency is the fitted concentration of half-maximal effect; actives are rising curves; nearly all actives have a fitted effect of over 50% in size
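Compounds were scored for reversing the slow growth caused by influenza A NS1 in S. cerevisiae, measured by optical density at 600 nm. Assay medium contained 2% galactose at pH 6.0; NS1-free yeast of the same strain were the positive control.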
CHX counter: counter-screen hit for Shiga toxin inhibitors, cycloheximide | 12% of 300,000 active | cell reporter, cycloheximide protein synthesis inhibition counterscreen | AID 2314 | max response, %; in the data active = max response mostly above about 13%, no sharp cut-off; inactive = mostly below about 14%; note: read at 38.3 µM for the half of the compounds with a filed dose; 0% is about no effect
Giardia FBPA inh: blocks Giardia fructose-bisphosphate aldolase activity; purified Giardia FBPA; Potency, µM (top dose mostly 59.6 µM), for the others: at the highest dose activity, negative = inhibition, most hits filed as inhibitors; 0.71% of 290,000 active; AID 2451; note: potency is the fitted concentration of half-maximal effect; % is set by controls: 0 for no effect and ±100 for the full control effect; nearly all actives have a fitted effect of over 55% in size
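Giardia FBPA (40 nM reagent) was preincubated 10 min at RT with compound (up to 57.5 uM final), then substrate plus GAPDH/TPI/NAD/arsenate coupling system with diaphorase/resazurin was added; resorufin fluorescence (525/598 nm) was read after 20 min.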
An asterisk follows results filed as active; ? = inconclusive; / = no result given; [ ] = remark or other dose. Unless noted, calls come from the whole dose curve; as a rule, active = well fitted curve in the direction sought with a large enough effect; inconclusive = small, poorly fitted or top-dose-only effect, or another doubt; inactive = no such curve, though single readings can be large; an effect the other way counts as inactive or inconclusive.

SMILES | LmPK inhibitor | Shiga toxin inh | NS1 inh | CHX counter | Giardia FBPA inh
Clc1ccc(Cl)c2sc(N3CCCC3)nc12 | 6% | 33 | ? | 16 | 13%
CC(=O)c1ccc(/C=C/c2nc3ccccc3n2C)o1 | ? | 61* | -4% | 38* | -19%
COc1ccc(NC(=O)N2CC[C@@]3(CCCN(C(=O)c4ccncc4)C3)C2)cc1 | / | / | / | / | 2%
COc1ccc(N/N=C(\C#N)C(N)=O)cc1 | -7% | 43 | -36% | 13* | -18%
CN=C1S/C(=C\c2ccc(Cl)cc2)C(=O)N1C | -2% | 26 | -15% | 6 | 2%
COc1cccc(Nc2ncnc3onc(-c4ccccc4OC)c23)c1 | -2% | 7 | -13% | -1 | 4%
Cc1ccc(-c2nc3ccccc3[nH]2)cc1NC(=O)c1ccco1 | 6% | 53 | -138% | 22* | -5%
O=C(/C=C\Nc1ccc2c(c1)OCO2)c1ccccn1 | 3.5µM* | -22 | -23% | -4 | -1%
CNc1ncnc2ccc(-c3ccccc3C#N)cc12 | / | / | / | / | -20%
CCn1nccc1C(=O)Nc1ccc(Cl)cc1Cl | 7% | 40* | ? | 23* | -1%
O=C(O)c1ccc(COc2ccc(/C=N/NC(=O)c3cccs3)cc2)cc1 | -2% | 113 | -3% | 73 | 17%
Cc1cccc(C)c1NC(=O)NC1(C(=O)NCc2ccncc2)CCCCC1 | 4% | -6 | 7% | -4 | 1%
O=C(O)/C=C\c1c2ccc(=O)c(O)c-2oc2c(O)c(O)ccc12 | / | / | 10% | / | /
O=C(CCCOc1ccccc1)N1CCCc2ccccc21 | 2% | 132* | -22% | 49* | 12%
COc1ccc([N+](=O)[O-])cc1NC(=O)CSCc1ccc(Br)cc1 | 2% | -3 | -4% | 7 | -15%
Cc1cccc(OCCn2c(=O)oc3ccc(C)cc32)c1 | 10% | 79* | -8% | 42* | 4%
CC1CCN(Cc2c(O)ccc3c2O/C(=C\c2ccco2)C3=O)CC1 | 5% | -10 | 8.9µM* | -1 | ?
N/C(CN1CCCC1=O)=N\OC(=O)c1ccccc1Cl | -5% | 16 | -8% | 26* | 0%
COc1cc(/C=N/NC(=O)c2cc(C3CC3)[nH]n2)ccc1O | 1% | 40 | 6% | 16* | 2%
Cn1c(=O)c(/C=C/c2ccccc2)nc2ccccc21 | -8% | 73* | -10% | 34* | 0%
CC(=O)Nc1ccc(C(=O)Nc2cc(C)on2)cc1 | -3% | 44* | -1% | 32* | 3%
CCC(C)C(NC(=O)OC(C)(C)C)C(=O)NC1COC2CC(n3ccc(NC(C)=O)nc3=O)OC12 (stereo unspecified) | / | -5 | / | -7 | 3%
CCC(CC)c1nnc(NC(=O)CN2C(=O)NC3(CCCC3)C2=O)s1 | 1% | -3 | -3% | -2 | /
CCNS(=O)(=O)c1ccc(NC(=S)N2CCc3ccccc32)cc1 | 0% | -10 | 1% | 7 | -19%
Cc1cc(C)c(C)c(S(=O)(=O)N2CCC(C(=O)Nc3ccncc3)CC2)c1C | 2% | -9 | -33% | -3 | /
SMILES | LmPK inhibitor | Shiga toxin inh | NS1 inh | CHX counter | Giardia FBPA inh
O=C(CSc1nccn1-c1ccccc1)c1ccc(Br)cc1 | 7% | 39* | 13% | 16* | 0%
COc1ccc2c(c1)O[C@@H](c1ccc3c(c1)OCO3)[C@H](O)C2=O | / | / | / | / | -1%
O=C(Nc1ccc(Br)cc1)NC1CCCCCCC1 | 0% | 137* | -7% | 44* | 4%
CC1CCN(C(=O)c2ccc(C(=O)N3CCC(C)CC3)cc2)CC1 | / | / | 10% | / | /
CN(C)c1ccc(-c2cncnc2NCCc2cnc[nH]2)cc1 | / | / | / | / | -11%
CN(C)C(=O)c1nnsc1Sc1ccc(Cl)cc1 | -10% | 51* | / | 26* | 1%
Cc1cc(C(=O)COC(=O)c2ccncc2)c(C)n1Cc1ccco1 | -4% | 116* | / | 44* | -2%
Cc1nc(-c2ccc(S(=O)(=O)N3CCCCCC3)cc2)cs1 | -7% | 100* | -10% | 21* | 3%

Bioassay records as filed in PubChem BioAssay.
